According to PubChem BioAssay AID1626 (SRMLSC, 2009):
Out of some 220,000 compounds screened, about 2,000 (0.91%) were called active. Roughly 2% stayed inconclusive and do not appear here. Cut-off read from the data, not from the text of the source: inconclusive = inhibition above about 80% without an active follow-up result; inactive = below that; test concentration not stated here. A selection follows. Potency and affinity values are given separately.

Test: M. tuberculosis H37Rv growth inhibitors, H37Rv strain (AID 1626);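 note: bacteria incubated seven days before Alamar blue readout; 0% = bacteria only wells and 100% = bacteria with antibiotic wells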
Conditions: stronger effect = higher value, concentration not given here

| SMILES | inhibition |
| --- | --- |
| O=C(NCC1CCCO1)C(c1ccc(F)cc1)N(Cc1ccc(F)cc1)C(=O)Cn1nnc(-c2cccs2)n1 (stereo unspecified) | -8.2% (inactive) |
| O=C(NCCc1nc2ccccc2[nH]1)/C(=C/c1ccc2c(c1)OCO2)NC(=O)c1ccccc1Cl | 2.62% (inactive) |
| O=C(NCCc1nc2ccccc2[nH]1)/C(=C/c1ccc2c(c1)OCO2)NC(=O)c1ccccc1 | 1.83% (inactive) |
| Nc1nc(N)nc(-c2ccccn2)n1 | -3.41% (inactive) |
| Cc1n[nH]c(C)c1Cc1c(F)cccc1Cl | -0.71% (inactive) |
| CC(NCc1ccc(Cl)cc1Cl)C(O)c1ccccc1 (stereo unspecified) | 5.99% (inactive) |
| CC1CCCN(S(=O)(=O)c2ccc3c(c2)CCN3C(=O)C2CCC2)C1 (stereo unspecified) | 5.83% (inactive) |
| ONC(=Nc1ccc(Cl)cc1)c1ccc(Cl)cc1 | -13.7% (inactive) |
| Cc1ccc(C(c2c(C)nn(-c3ccccc3)c2N)c2c(C)nn(-c3ccccc3)c2N)cc1 | 6.99% (inactive) |
| Cc1nn(-c2ccccc2)c(N)c1C(c1ccccc1)c1c(C)nn(-c2ccccc2)c1N | 9.35% (inactive) |
| C#CCNC(=O)C1CCN(c2cc(C)nc(-c3ccccc3)n2)CC1 | -0.44% (inactive) |
| CCOC(=O)c1cc([N+](=O)[O-])sc1NC(=O)c1ccc(S(=O)(=O)N2CC3(C)CC2CC(C)(C)C3)cc1 (stereo unspecified) | -0.55% (inactive) |
| O=C(O)c1ccc(O)c(N2C(=O)Nc3ccccc3N2O)c1 | -1.41% (inactive) |
| CC[C@@H]1C=C(C)C[C@H](C)C[C@H](OC)[C@H]2O[C@@](O)(C(=O)C(=O)N3CCCC[C@H]3C(=O)O[C@H](/C(C)=C/[C@@H]3CC[C@@H](O)[C@H](OC)C3)[C@H](C)[C@@H](O)CC1=O)[C@H](C)C[C@@H]2OC | 5.69% (inactive) |
| Fc1cccc(CSc2nc3ncc(Cl)cc3[nH]2)c1 | -0.1% (inactive) |
| CCc1[nH]c(=S)c(C#N)c2c1CCCC2 | -2.7% (inactive) |
| COc1cc2cc(/C=C/C(=O)c3ccco3)c(Cl)nc2cc1OC | -1.16% (inactive) |
| CCOc1ccc2nc(Cl)c(/C=C/C(=O)c3ccco3)cc2c1 | 21.5% (inactive) |
| Cc1ccc(N/C=C/C(=O)c2ccco2)c(O)c1 | -2.39% (inactive) |
| Cc1cccc2cc(/C=C/C(=O)c3ccco3)c(Cl)nc12 | 7.5% (inactive) |
| Cc1nc([N+](=O)[O-])cn1CC(=O)NCCCO | 8.65% (inactive) |
| Cc1ccc(-n2c(CNC(=O)c3cccs3)nnc2SCC(=O)NO)cc1 | 2.75% (inactive) |
| COC(=O)c1ccc(CN2CCN(Cc3ccccc3)C(CCO)C2)cc1 (stereo unspecified) | -3.82% (inactive) |

| SMILES | inhibition |
| --- | --- |
| COc1ccc(N(C(=O)c2ccco2)C(C(=O)NC2CCCC2)c2ccc(N(C)C)cc2)cc1OC (stereo unspecified) | -5.56% (inactive) |
| CCCc1cc(=O)n2[nH]c(C)c(-c3ccccc3)c2n1 | 11.9% (inactive) |
| COC(=O)Cc1cc(=O)n2[nH]c(C)c(-c3ccccc3)c2n1 | -0.6% (inactive) |
| Cc1ccccc1-c1cc2nc(-c3ccc([N+](=O)[O-])cc3)cc(=O)n2[nH]1 | -6.76% (inactive) |
| O=c1cc(-c2ccccc2)nc2c(-c3ccccc3)c(C(F)(F)F)[nH]n12 | 2.66% (inactive) |
| COc1ccc(CCNCC(O)c2ccccc2)cc1 (stereo unspecified) | -12.7% (inactive) |
| CC(NC(=O)c1ccccc1NC(=O)c1ccncc1)c1ccccc1 (stereo unspecified) | 6.19% (inactive) |
| CC(C)OC(=O)/C(=C\c1cccc2ccccc12)NC(=O)c1ccccc1 | 11.6% (inactive) |
| N/C(=N\OC(=O)c1ccc(Cl)cc1)c1[nH]ncc1Br | -8.82% (inactive) |
| CC(C)(C)NC(=O)c1ccc2c(c1)N(CC(=O)N1CCN(c3ccc(F)cc3)CC1)C(=O)C(C)(C)O2 | 8.11% (inactive) |
| O=C(O)c1cccc(S(=O)(=O)Nc2ccccc2N2CCOCC2)c1 | -1.57% (inactive) |
| Cc1cccc(C(=O)O/N=C(\N)Cc2ccc([N+](=O)[O-])cc2)c1 | 7.62% (inactive) |
| COc1ccccc1C1(CCN=Cc2ccc(N(C)C)cc2)CCOC(C)(C)C1 (stereo unspecified) | 2.7% (inactive) |
| CCC(/C=C1\Sc2ccc(OC)cc2N1CC)=C\c1sc2ccc(OC)cc2[n+]1CCCS(=O)(=O)[O-] | 0.61% (inactive) |
| CCC(=O)/C=C1\Sc2ccc(OC)cc2N1CCO | -14.1% (inactive) |
| O=C(NC1CCS(=O)(=O)C1)C1C2CC3CC(C2)CC1C3 (stereo unspecified) | 0.76% (inactive) |
| O=C1CCCC(=O)C1Sc1ccc(Cl)cc1 | 3.4% (inactive) |
| COc1ccc(N=C/C=C2\C=C(c3ccccc3)OC(C)(C)O2)cc1 | 76.4% (inactive) |
| CC1(C)OC(c2ccccc2)=C/C(=C/C=Nc2ccccc2)O1 | -2.83% (inactive) |
| C1CSC2(N1)C1CC3CC2CC(C1)C31NCCS1 (stereo unspecified) | -4.53% (inactive) |
| Cc1cc(C)cc(NC(=O)c2ccccc2CC[N+](=O)[O-])c1 | 58.2% (inactive) |
| O=C(NCCCN1CCN(CCCNC(=O)c2ccc(F)cc2)CC1)c1ccc(F)cc1 | -9.24% (inactive) |
| CC(C)(C)c1ccc(C(=O)NCCN2CCCC2)cc1 | -0.48% (inactive) |

| SMILES | inhibition |
| --- | --- |
| CCOC(=O)c1ccc(NC(=O)NCCc2ccccc2OC)cc1 | 5.79% (inactive) |
| CCN(CC)C(=O)c1c(C)[nH]c(=S)c(C#N)c1-c1ccco1 | -4.78% (inactive) |
| Brc1ccc(-c2cn3cccnc3n2)cc1 | -1.72% (inactive) |
| Brc1ccc(-c2cn3ccccc3n2)cc1 | -4.5% (inactive) |
| O=C1CCC(=O)N1CNc1cccnc1 | -9.49% (inactive) |
| O=C1C2=C(CCCC2)C(=O)N1CNc1ccccc1 | -13.7% (inactive) |
| CCn1c(=S)sc2c(=O)n(-c3ccccc3)c(=S)[nH]c21 | -1.81% (inactive) |
| COc1ccc(C(=O)N2CCN(c3ccccc3OC)CC2)cc1 | 0.49% (inactive) |
| O=C(O)/C=C/c1ccc(S(=O)(=O)NCc2cccnc2)cc1 | -0.59% (inactive) |
| CN(CC(O)COC(c1ccccc1)c1ccccc1)C1CCCCC1 (stereo unspecified) | 5.91% (inactive) |
| CC1CCCC(NC(=O)CSc2ccc(F)cc2)C1C (stereo unspecified) | -2.7% (inactive) |
| Cc1ccc(C)c(Oc2cc(NC(=O)CCCn3nc(C)c([N+](=O)[O-])c3C)cc([N+](=O)[O-])c2)c1 | 5.87% (inactive) |
| Cc1cc([N+](=O)[O-])nn1CCCC(=O)Nc1cc(Oc2ccccc2)cc([N+](=O)[O-])c1 | 33.1% (inactive) |
| Cc1ccccc1Oc1cc(NC(=O)CCCn2nc(C)c([N+](=O)[O-])c2C)cc([N+](=O)[O-])c1 | 4.71% (inactive) |
| Cc1nn(CCCC(=O)Nc2cc(Oc3ccccc3)cc([N+](=O)[O-])c2)c(C)c1[N+](=O)[O-] | 4.46% (inactive) |
| Cc1cc([N+](=O)[O-])nn1CCCC(=O)Nc1cc(Oc2ccc(F)cc2)cc([N+](=O)[O-])c1 | 76% (inactive) |
| Cc1c(Cl)c([N+](=O)[O-])nn1CCCC(=O)Nc1cccc(Cl)c1 | -0.67% (inactive) |
| CN1CCC(C2(O)c3ccccc3CCc3ccccc32)CC1 | -4.72% (inactive) |
| Cc1ccc(-c2nn(-c3ccccc3)cc2/C=N/NC(=O)CSc2nnc(C)n2-c2ccccc2)cc1 | 5.75% (inactive) |
| COc1cc(NC(=O)CCCc2c[nH]c3ccccc23)cc(OC)c1 | 13% (inactive) |
| COc1ccc(/C=N/NC(=O)c2cc(C34CC5CC(CC(C5)C3)C4)[nH]n2)cc1OC | -1.09% (inactive) |
| COCCN1C(=O)N[C@@H](c2cccc(F)c2)C(C(=O)OC)=C1C | -7.87% (inactive) |
| CC(=O)c1ccc(NC(=O)C(NC(=O)c2ccccc2)=C(C)C)cc1 | -4.51% (inactive) |

| SMILES | inhibition |
| --- | --- |
| Cc1cccc2nc(-c3ccco3)c(Nc3ccccc3)n12 | -7.83% (inactive) |
| Cc1ccccc1Nc1c(-c2ccncc2)nc2ccc(Cl)cn12 | -2.88% (inactive) |
| Cc1ccc2nc(-c3cccnc3)c(Nc3ccccc3C)n2c1 | 5.59% (inactive) |
| Clc1ccc(-c2nc3ncccn3c2Nc2ccc3c(c2)OCO3)cc1 | 7.95% (inactive) |
| Cc1ccc2nc(-c3ccco3)c(Nc3ccccc3)n2c1 | 2.97% (inactive) |
| Clc1ccc(-c2nc3cnccn3c2Nc2ccc3c(c2)OCO3)cc1 | 31% (inactive) |
| Cc1cccc2nc(-c3cccnc3)c(Nc3ccccc3)n12 | -0.36% (inactive) |
| Cc1ccc2nc(-c3ccncc3)c(Nc3ccccc3)n2c1 | 2.3% (inactive) |
| CCN1CCN(C(=O)COc2ccc3c(c2)C(=O)CC2(CCN(C(C)=O)CC2)O3)CC1 | -8.68% (inactive) |
| CCOC(=O)C1CCN(C(=O)CSc2ccc(Cl)cc2)CC1 | 1.63% (inactive) |
| O=C(c1ccc([N+](=O)[O-])c(CS(=O)(=O)c2ccc(Cl)cc2)c1)N1CCCCC1 | 3.1% (inactive) |
| CCOC(=O)CSc1ccc2nnc(CCNS(=O)(=O)c3ccc(C)cc3)n2n1 | 4.15% (inactive) |
| Cc1oc(C(C)(C)C)c(CN2CCCC2)c1C(=O)O | 5.71% (inactive) |
| Cc1cccc(-c2nnc(SCC#N)n2C)c1 | 1.96% (inactive) |
| CCOC(=O)c1cc(C(C)(C)C)nc(SC)c1C#N | 0.56% (inactive) |
| COc1ccc(C(O)P(=O)(OCC(C)C)OCC(C)C)c(OC)c1 (stereo unspecified) | 5.08% (inactive) |
| Cc1cc(C)n2nc(C(=O)Nc3nccs3)nc2n1 | -4.36% (inactive) |
| O=c1c2c3c(sc2nc2sc(CN4CCOCC4)cn12)CCCC3 | -5.88% (inactive) |
| CC(=O)Nc1c(C(=O)C2CC2)oc2ccccc12 | 8.66% (inactive) |
| O=C(O)CCSCC(=O)Nc1c(C(=O)C2CC2)oc2ccccc12 | -2.71% (inactive) |
| CC1(C)Cc2ccccc2C(N/N=C/c2ccc([N+](=O)[O-])cc2)=N1 | 3.59% (inactive) |
| CSCCC(NC(=O)c1ccc([N+](=O)[O-])cc1Cl)C(=O)OCC(=O)NCCCc1ccccc1 (stereo unspecified) | -2.31% (inactive) |
